# Reference: the supplement of paper PMC13172266
# Where a name gives a salt, the structure may show the parent alone.
# How the values were obtained:
# Assay in all cases: cell proliferation relative to vehicle (% of vehicle); higher = less growth inhibition
# Conditions in all cases: 72 h
# [1] = tested on: U2932 TK216-resistant clone 2
# In short: (§1)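 A targeted inhibitor library of 348 compounds was tested on the ABC-DLBCL line U2932, both parental and two clones made resistant to an ETS-targeting agent by repeated exposure over almost a year. Cells were grown at 37°C and 5% CO2 in medium with 10% FBS, then treated at 500 nM or 50 nM for 72 h. MTT was added for 4 h, stopped with 25% SDS, and absorbance was read on a Cytation 3. Proliferation is reported as percent of proliferating cells relative to vehicle (DMSO).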
# [2] = tested on: U2932 TK216-resistant clone 3
# In short: as §1
# U2932 parental = tested on: U2932 parental
# In short: as §1
Compound,cell proliferation ([1]; 50 nM),cell proliferation ([1]; 500 nM),cell proliferation ([2]; 50 nM),cell proliferation ([2]; 500 nM),cell proliferation (U2932 parental; 50 nM),cell proliferation (U2932 parental; 500 nM)
NCC(=O)Nc1ccc(-n2nc(C(F)(F)F)cc2-c2ccc3c(ccc4ccccc43)c2)cc1,99.6,84.6,95.3,72.8,96.2,82.4
COc1nc(OCc2cccc(-c3ccccc3)c2C)ccc1CNCCNC(C)=O [PD-1/PD-L1 inhibitor 2],95.9,89,94.4,82.7,104,91.5
O=C(/C=C/c1ccc(CN(CCO)CCc2c[nH]c3ccccc23)cc1)NO [LAQ824 (Dacinostat)],41.2,5.42,48.6,12.4,33.6,0.789
COc1ccc(C2=N[C@@H](c3ccc(Cl)cc3)[C@@H](c3ccc(Cl)cc3)N2C(=O)N2CCNC(=O)C2)c(OC(C)C)c1 [Nutlin-3a],110,102,99.8,99.2,104,104
Cc1ccc(-c2cc(C(F)(F)F)nn2-c2ccc(S(N)(=O)=O)cc2)cc1 [Celecoxib],99.8,95.6,104,98.7,101,100
COc1ccc(S(=O)(=O)N(CCO)c2ccccc2CN(C)C/C=C/c2ccc(Cl)cc2)cc1 [KN-93 Phosphate],103,90.8,105,90.1,102,89.6
NC(=O)c1cccc2cn(-c3ccc([C@@H]4CCCNC4)cc3)nc12 [MK-4827(Niraparib) tosylate],103,91.7,109,103,92.5,97.1
CN1CCN(Cc2ccc(-c3cnc4[nH]cc(-c5ccc6[nH]ccc6c5)c4c3)cc2)CC1,96.6,91.2,97.2,85.4,92.5,101
Cc1cnc(-c2ccccc2C(C)C)nc1NCc1ccc(-n2ccnn2)cc1,108,97.8,105,108,101,98.5
"Nc1cc(C(F)(F)F)c(-c2cc(N3CCOCC3)nc(N3CCOCC3)n2)cn1 [BKM120 (NVP-BKM120, Buparlisib)]",112,77.9,96.2,72.4,97.7,78.5
CC[C@@]1(O)C(=O)OCc2c1cc1n(c2=O)Cc2cc3c(CN(C)C)c(O)ccc3nc2-1 [Topotecan HCl],9.75,5,12.8,5.92,11.1,2.71
CCCCc1nc2cc(/C=C/C(=O)NO)ccc2n1CCN(CC)CC [Pracinostat (SB939)],107,54,89.2,64.4,91.7,50.1
Cc1nc(C(=O)NCC(=O)O)c(O)c2ccc(Oc3ccccc3)cc12,102,98.6,104,98.5,98.3,95.4
Nc1ccc(C(=O)Nc2cccc(-c3nc(N4CCOCC4)c4oc5ncccc5c4n3)c2)cn1,98.7,104,102,104,102,103
CNC(=O)c1cc(Oc2ccc(NC(=O)Nc3ccc(Cl)c(C(F)(F)F)c3)c(F)c2)ccn1 [Regorafenib (BAY 73-4506)],103,116,105,107,105,105
COc1ccc(C2=N[C@@H](c3ccc(Cl)cc3)[C@@H](c3ccc(Cl)cc3)N2C(=O)N2CCNC(=O)C2)c(OC(C)C)c1 [Nutlin-3],106,97.3,109,103,99.8,99.6
Cc1nnc(C(C)C)n1C1C[C@H]2CC[C@@H](C1)N2CC[C@H](NC(=O)C1CCC(F)(F)CC1)c1ccccc1 (stereo in doubt) [Maraviroc],107,99.6,96,101,88,89.6
Cn1nnc2c(C(N)=O)ncn2c1=O [Temozolomide],110,110,107,100,98.8,96.5

Compound,cell proliferation ([1]; 50 nM),cell proliferation ([1]; 500 nM),cell proliferation ([2]; 50 nM),cell proliferation ([2]; 500 nM),cell proliferation (U2932 parental; 50 nM),cell proliferation (U2932 parental; 500 nM)
C[S+]([O-])c1ccc(-c2nc(-c3ccc(F)cc3)c(-c3ccncc3)[nH]2)cc1 (stereo unspecified),109,101,93.4,94.4,106,101
C[C@@H](Oc1cc(-n2cnc3ccc(CN4CCN(C)CC4)cc32)sc1C(N)=O)c1ccccc1C(F)(F)F,8.44,10,5.99,14.8,8,10.6
CN(CCOc1ccc(CC2SC(=O)NC2=O)cc1)c1ccccn1 (stereo unspecified) [Rosiglitazone],100,101,98.8,104,94,95.2
NC(=O)Nc1cc(-c2cccc(F)c2)sc1C(=O)N[C@H]1CCCNC1,89.8,13.6,91.8,18.9,83,11.5
CC(C)CCN1c2nc(Nc3cc(F)c(O)c(F)c3)ncc2N(C)C(=O)C1C (stereo unspecified),114,99.9,106,91.3,105,97.3
CN(C)CCOc1ccc(/C(=C(/CCCl)c2ccccc2)c2ccccc2)cc1 [Toremifene Citrate],102,84.4,101,75.1,101,88.8
C=CCNC1=C2C[C@@H](C)C[C@H](OC)[C@H](O)[C@@H](C)/C=C(\C)[C@H](OC(N)=O)[C@@H](OC)/C=C\C=C(/C)C(=O)NC(=CC1=O)C2=O [17-AAG (Tanespimycin)],103,115,105,114,96.7,107
COc1cc2c(NC3CCN(CC4CCCCC4)CC3)nc(N3CCCN(C(C)C)CC3)nc2cc1OCCCN1CCCCC1,95.3,105,91.4,115,96.3,110
NC1(c2ccc(-c3nc4ccn5c(=O)[nH]nc5c4cc3-c3ccccc3)cc2)CCC1,101,70.1,97.5,74.9,96.8,68.4
O=S(=O)(O)CCS [Mesna],110,116,101,103,95.4,103
CCc1cncnc1N1CCN(Cc2nc3ccc(C(F)(F)F)cc3[nH]2)CC1,100,101,96,100,88.9,92
Nc1ccccc1NC(=O)c1ccc(CNC(=O)OCc2cccnc2)cc1 [Entinostat (MS-275)],104,74.8,88.2,66.7,93.2,66.2
O=C(Cc1ccc(-c2ccc(OCCN3CCOCC3)cc2)cn1)NCc1ccccc1,14.1,8.36,20.3,8.01,13.9,9.55
Oc1ccc(/C=C/c2cc(O)cc(O)c2)cc1 [Resveratrol],102,111,102,106,103,101
CCCCCCCCCCCCCCCCCCOP(=O)([O-])OC1CC[N+](C)(C)CC1 [Perifosine (KRX-0401)],98.7,93.4,113,110,96.7,102
CCc1c2c(nc3ccc(OC(=O)N4CCC(N5CCCCC5)CC4)cc13)-c1cc3c(c(=O)n1C2)COC(=O)[C@]3(O)CC [Irinotecan],–,–,–,–,94.3,50.5
CCC[C@H](Nc1nc(-c2ccc(NC(=O)NCC)c(OC)c2)ncc1C)c1cccnc1 [CYT997 (Lexibulin)],10.1,9.29,8,12.1,10.4,14.3
